# Measurements as given in PubChem BioAssay AID492998 (Southern Research Specialized Biocontainment Screening …, 2010).
# Out of some 2,300 compounds screened, about 550 (24%) were called active. Not all results are given here. Results with a measured potency or affinity are listed apart. A number with no mark means an inactive call. How the calls were made is not given here.
# Test: Vero E6 cell cytotoxicity, dose response, cytotoxicity control for non-replicating M. tuberculosis project, secondary assay (AID 492998);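 further: 100% = vehicle-treated cells and 0% = background wells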
# Conditions: series mostly up to 20 µM; viability: at the top concentration
row,SMILES,viability [%]
1,CCOC(=O)COc1ccc2c(c1)C(=O)CC1(CCCCC1)O2,97.1
2,O=C(COc1ccc(Cl)cc1)Nc1ccccc1Cl,102
3,CC1=NN(C(=O)COc2ccccc2C)C(O)(c2ccc(Cl)cc2)C1 (stereo not given),94.2
4,Cc1cc(Cl)ccc1NNC(=O)c1c(C)noc1C,103
5,O=C(Oc1cccc2cccnc12)c1cccc([N+](=O)[O-])c1,101
6,COc1cccc(OCCNC(=O)c2cc([N+](=O)[O-])cc([N+](=O)[O-])c2)c1,107
7,COc1ccc(C(=O)NN/C(C)=C/C(=O)c2ccccc2)cc1,103
8,O=C(N/N=C/c1ccccn1)c1cccc([N+](=O)[O-])c1,108
9,Cc1ccc(CSCCNC(=O)c2cccc([N+](=O)[O-])c2)cc1,100
10,O=C(N/N=C/C=C/c1cccc([N+](=O)[O-])c1)c1ccncc1,102
11,O=C(c1ccco1)N1CCN(c2ccc(F)cc2)CC1,96.9
12,CCOC(=O)C(=O)Cc1nc2ccccc2s1,89.4
13,C=C1CCC[C@]2(C)C[C@H]3OC(=O)C(CNC(C)CCCC(C)C)[C@H]3CC12 (stereo not given in full),97.1
14,COc1ccc([C@@]2(O)c3c(ccc(CC=C(C)C)c3O)NC(=O)[C@@H]2OC)cc1,106
15,COc1ccccc1C(c1nnnn1Cc1ccccc1)N1CCC(C(N)=O)CC1 (stereo not given),102
16,Cc1ccc(-c2nnc(SCC#CCOC(=O)c3ccco3)o2)cc1,93.2
17,O=C(Cc1ccc(F)cc1)Nc1ccc(Cl)cn1,103
18,O=C1N(c2ccc3c(c2)OCCO3)C(c2ccccc2)C1(F)F (stereo not given),104
19,CCCCNC(=O)Cc1ccc(C)cc1,102
20,CC(C)NC(=O)C1COc2ccccc2O1 (stereo not given),94.9
21,O=C(Nc1ccc([N+](=O)[O-])cc1)C1COc2ccccc2O1 (stereo not given),103
22,O=C(N/N=C\c1ccc([N+](=O)[O-])o1)C1COc2ccccc2O1 (stereo not given),77.2
23,O=C(Nc1cccc(Cl)c1)C1COc2ccccc2O1 (stereo not given),109
24,CC(C)(C)c1ccc2c(c1)OC(C(=O)N/N=C\c1ccccn1)CO2 (stereo not given),109
25,Cn1cccc1/C=N\NC(=O)C1COc2ccccc2O1 (stereo not given),105

row,SMILES,viability [%]
1,Clc1ccc(CN2C3=NCCCN3c3ccccc32)cc1,81.8
2,C#CCOc1coc(COC(=O)c2ccccc2)cc1=O,103
3,Cc1ccc(C(C)NC(=O)c2cc3ccccc3oc2=O)cc1C (stereo not given),94.6
4,COC(=O)C1=C(C)N(Cc2ccccc2)C(=NCc2ccccc2)N[C@H]1c1cccc(F)c1,77.2
5,CC(OC(=O)c1ccc2c(=O)n3c(nc2c1)CCCCC3)C(=O)Nc1ccc(Cl)cn1 (stereo not given),92
6,CCOC(=O)Cn1cc(C#N)c2ccccc21,103
7,O=C(NCc1nnc(SC/C=C/c2ccccc2)o1)c1ccco1,95.6
8,CCCC(C)C(=O)Nc1ccc(Cl)cn1 (stereo not given),101
9,CC(C)(C)OC(=O)NCCc1nnc(S(=O)(=O)Cc2ccc(Cl)cc2Cl)o1,103
10,Nc1nc2ccccc2n1CCOc1ccccc1Cl,73.6
11,Cn1c(CNc2ccccc2O)nc2ccccc21,72.9
12,Nc1nc2ccccc2n1CCOc1ccc(Br)cc1,81.7
13,O=C(Nc1nc2ccccc2n1CCN1CCCC1)C1CCCCC1,97.2
14,CCOC(=O)c1csc(COc2ccccc2Cl)n1,105
15,O=C(Nc1ccc(-c2nc3ccccc3c(=O)o2)cc1)c1ccco1,104
16,O=C(COC(=O)c1cccs1)NCCC1=CCCCC1,97.1
17,O=C(OCC(=O)N1CCc2ccccc21)c1ccc([N+](=O)[O-])cc1,98.4
18,CN(C)CCN1C(=O)c2oc3ccccc3c(=O)c2C1c1cccc(Br)c1 (stereo not given),102
19,COC(=O)COc1cccc(NC(=O)COc2ccccc2)c1,101
20,COc1ccc(OC(=O)c2cc3ccccc3o2)cc1,98.2
21,CC(=O)c1ccc(OCC(=O)Nc2ccc3c(c2)CCC3)cc1,100
22,CC(=O)c1ccc(NC(=O)CCc2ccc(C)o2)cc1,102
23,CC1=NN(C(=O)c2ccccc2F)C(O)(c2ccc(Cl)cc2)C1 (stereo not given),109
24,Clc1cccc(/C=N\Nc2nccs2)c1,86
25,Cc1ccc(OCC(=O)OCc2c(C)noc2C)cc1C,95.7

row,SMILES,viability [%]
1,CCOC(=O)CN1NC2(CCCC(C)C2)NC1=S (stereo not given),98.1
2,Clc1c(OCCCn2ccnc2)ccc2ccccc12,71.7
3,Cn1c(=O)c(Oc2ccc(Cl)cc2)c(O)c2ccccc21,101
4,C=CCn1c(=O)c(C(=O)Nc2cccnc2)c(O)c2ccccc21,95.6
5,CCn1c(=O)c(C(=O)Nc2ncccc2C)c(O)c2ccccc21,76.2
6,Cc1cccnc1NC(=O)c1c(O)c2ccccc2n(C)c1=O,88.2
7,COc1ccc(C(O)CNc2ccc(C)cc2)cc1 (stereo not given),89.1
8,COc1ccc(NC(=O)c2nc3ccccc3s2)cc1,89.6
9,CC(C)c1cc(C(=O)N/N=C/C=C/c2ccccc2)n[nH]1,109
10,O=C(COc1ccccc1)Nc1ccc(Cl)cn1,96.7
11,O=C(NCc1ccccc1CN1CCCC1)c1cc2ccccc2o1,96.9
12,O=Cc1ccnc(-c2ccc(OC(=O)c3ccco3)cc2)n1,95.5
13,CCC1CCc2sc(C(=O)NCC3CCCO3)cc2C1 (stereo not given),85.2
14,CCOc1cc(C=O)cc(N=Nc2cccc([N+](=O)[O-])c2)c1O,90.5
15,O=C(COc1ccc2ccccc2c1Br)N1CCCC1,94.6
16,CCCn1c(=O)c(C(=O)N/N=C/c2ccccc2F)c(O)c2ccccc21,86.1
17,Nc1nonc1C(=O)N/N=C/c1ccc([N+](=O)[O-])o1,100
18,CC1=NN(C(=O)c2ccoc2C)C(O)(C(F)(F)F)C1 (stereo not given),82.2
19,COC(=O)C(O)(c1ccc(NC(=S)NC(=O)c2ccccc2)cc1)C(F)(F)F (stereo not given),101
20,CCOC(=O)Nc1ccc2c(c1)N(C(=O)CCCl)c1ccccc1[S@]2=O,88.5
21,C=CCn1c(O)c(C(C)=Nc2ccc(C(=O)OCC)cc2)c(=O)[nH]c1=O,105
22,CCCCNC(=O)Nc1nnc(-c2ccc(Cl)cc2)o1,93.9
23,CCOC(=O)c1ccc(NC2OC(=O)c3ccccc32)cc1 (stereo not given),93.6
24,C=CCN=C1SC(CC)C(=O)N1S(=O)(=O)c1ccc(C)cc1 (stereo not given),102
25,Cc1ccc(C(=O)CCC2CCCC2=O)cc1 (stereo not given),88.2
